The values that follow come from the supplement of paper PMC9262897, “Low-cost anti-mycobacterial drug discovery using engineered E. coli” (Nature Communications, 2022).

Structures can show the parent of a compound that is named as a salt. ± gives the standard deviation of the averaged measurements.

The subject of the assay is E. coli TESEC Mtb Alr. Nature of the assay: growth (OD600 after 10 h); higher = more growth (less inhibition). The note with it: compound 0.1 mM. The procedure: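 TESEC Mtb Alr E. coli, or the Alr+ wild-type control, in 384-well plates with Prestwick library compounds at 0.1 mM and 1% DMSO, across arabinose induction levels of 1E3 to 1E7 nM. Growth is read as OD600 after 10 h at 37 °C in triplicate biological replicates.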

Setting [1] is: arabinose 1000 nM, raw OD600 reference: median of DMSO wells 0.294, cell-free background 0.041.
Where [2] appears, read: arabinose 10000 nM, raw OD600 reference: median of DMSO wells 0.264, cell-free background 0.041.
Setting [3] is: arabinose 100000 nM, raw OD600 reference: median of DMSO wells 0.201, cell-free background 0.041.
The mark [4] stands for this setting: arabinose 1000000 nM, raw OD600 reference: median of DMSO wells 0.193, cell-free background 0.041.
The mark [5] stands for this setting: arabinose 10000000 nM, raw OD600 reference: median of DMSO wells 0.146, cell-free background 0.041.

With `CN1CCN2c3ncccc3Cc3ccccc3C2C1` (stereo not given) [Mirtazapine], the growth by setting is: under setting [1], 0.281 ± 0.0088; under setting [2], 0.2774 ± 0.0027; under setting [3], 0.225 ± 0.025; under setting [4], 0.182 ± 0.021; under setting [5], 0.162 ± 0.0043.

Consider `C[C@H](Cc1cc2c(c(C(N)=O)c1)N(CCCO)CC2)NCCOc1ccccc1OCC(F)(F)F` [Silodosin], for which the growth by setting is: under setting [1], 0.251 ± 0.0074; under setting [2], 0.273 ± 0.0053; under setting [3], 0.171 ± 0.019; under setting [4], 0.158 ± 0.015; under setting [5], 0.14 ± 0.0083.

`O=S(=O)(O)c1cc(O)ccc1O` [Ethamsylate] yielded a growth under setting [1] of 0.311 ± 0.0039; a growth under setting [2] of 0.258 ± 0.0087; a growth under setting [3] of 0.206 ± 0.018; a growth under setting [4] of 0.182 ± 0.0086; a growth under setting [5] of 0.13 ± 0.0042.

Consider `N=c1nc(N2CCCCC2)cc(N)n1O` [Minoxidil], for which the growth by setting is: under setting [1], 0.28 ± 0.0067; under setting [2], 0.247 ± 0.014; under setting [3], 0.225 ± 0.0082; under setting [4], 0.166 ± 0.0034; under setting [5], 0.148 ± 0.0099.

In the case of `CC(=O)c1ccc2c(c1)N(CCCN(C)C)c1ccccc1S2` [Acetopromazine maleate salt], the growth by setting is: under setting [1], 0.228 ± 0.0028; under setting [2], 0.263 ± 0.016; under setting [3], 0.208 ± 0.023; under setting [4], 0.123 ± 0.0016; under setting [5], 0.152 ± 0.0028.

In turn, `CCN1CCN(C(=O)N[C@@H](C(=O)N[C@@H]2C(=O)N3[C@@H]2SC(C)(C)[C@@H]3C(=O)O)c2ccccc2)C(=O)C1=O` [Piperacillin sodium salt] gave a growth under setting [1] of 0.295 ± 0.014; a growth under setting [2] of 0.268 ± 0.0055; a growth under setting [3] of 0.204 ± 0.0097; a growth under setting [4] of 0.201 ± 0.0086; a growth under setting [5] of 0.133 ± 0.0047.

Take `CCC(C)n1ncn(-c2ccc(N3CCN(c4ccc(OCC5COC(Cn6cncn6)(c6ccc(Cl)cc6Cl)O5)cc4)CC3)cc2)c1=O` (stereo not given) [Itraconazole]: the growth reads like this: under setting [1], 0.321 ± 0.01; under setting [2], 0.258 ± 0.0035; under setting [3], 0.251 ± 0.012; under setting [4], 0.171 ± 0.017; under setting [5], 0.148 ± 0.005.

As for `NS(=O)(=O)c1cc2c(cc1Cl)N=CNS2(=O)=O` [Chlorothiazide], the growth by setting is: under setting [1], 0.29 ± 0.0056; under setting [2], 0.268 ± 0.0056; under setting [3], 0.212 ± 0.021; under setting [4], 0.183 ± 0.0053; under setting [5], 0.1414 ± 0.00081.
